Test [1] is described as follows: UWB1.289 Cancer Cell Toxicity qHTS against the NCATS CANVASS Library (AID 1347347). Note: nearly all actives have a fitted effect of over 60% in size. Note: potency is the fitted concentration of half-maximal effect. Summed up:
(§1)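 Viability was assessed by adding CellTiter-Glo reagent to treated cultures and reading luminescence after 15min at room temperature. Treatment lasted 72 h at 37 degrees C/5% CO2, using an 11-point series on 1000 cells/well.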
In general terms: In qHTS, concentration-response curves come from the screen itself.

Test [2] is described as follows: SW1088 Cancer Cell Toxicity qHTS against the NCATS CANVASS Library (AID 1347350). Note: nearly all actives have a fitted effect of over 75% in size. Note: potency is the fitted concentration of half-maximal effect. Summed up:
as §1

A short description of test [3]: U-118MG Cancer Cell Toxicity qHTS against the NCATS CANVASS Library (AID 1347351). Note: potency is the fitted concentration of half-maximal effect. In short, it runs like this:
as §1

Test [4] in a line: UWB1.289-WTBRCA1 Cancer Cell Toxicity qHTS against the NCATS CANVASS Library (AID 1347354). Note: potency is the fitted concentration of half-maximal effect. Summed up: (§2)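 Cells at 1000/well were given compound 4 h after plating in an 11-point series. Viability was read by CellTiter-Glo luminescence after 72 h at 37 degrees C.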
Test [5] deals with NAD(P)H diaphorase (Clostridium kluyveri). The test can be described thus: Diaphorse counterscreen qHTS: Assay Interference Panel against the NCATS CANVASS Library (AID 1347362). Summed up:
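Clostridium kluyveri diaphorase in PBS with 0.01% Tween-20 was preincubated 15 min at room temperature in the dark with compounds (11-point series). Resorufin fluorescence (ex 525/20, em 598/25) was read 5 min after adding resazurin/NADH.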
In general terms: A counterscreen serves to expose hits that act by an unwanted route or on another target.

Test [6] in a line: KB-8-5-11 Cancer Cell Toxicity qHTS against the NCATS CANVASS Library (AID 1347364). Note: nearly all actives have a fitted effect of over 75% in size. Note: potency is the fitted concentration of half-maximal effect. Summed up:
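KB-8-5-11 cells, 500/well in DMEM + 10% FBS, given compounds in an 11-point series. Incubated 72 h at 37 °C. Viability by CellTiter-Glo luminescence. Confirmation also run with 1 uM tariquidar.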

Test [7] is described as follows: qHTS for ATAD5 Antagonist screened against the NCATS CANVASS Library (AID 1347370). Note: nearly all actives have a fitted effect of over 65% in size. Note: potency is the fitted concentration of half-maximal effect. In short, it runs like this:
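HEK293T cells with stably integrated ATAD5-luciferase reporter, 2000/well, 5 h attachment; compounds plus 10 µM 5-fluorouridine, 16 h at 37 °C. Luciferase luminescence read, with CellTiter-Fluor viability read first.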

In test [8] the target is Nuclear receptor subfamily 1 group I member 3 (Homo sapiens) (UniProt Q14994). The test can be described thus: qHTS for Constitutive Androstane Receptor (CAR) Antagonist screened against the NCATS CANVASS Library (AID 1347372).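 Note: cells stimulated with 50 nM CITCO agonist so inhibition reflects antagonism; series mostly up to about 46 µM.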 In short, it runs like this:
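HepG2 cells stably carrying hCAR and a CYP2B6-2.2kb luciferase reporter were exposed to compounds plus 50 nM CITCO for 24hr at 37C. CAR activity was read by ONE-Glo luminescence, with viability measured first by CellTiter-Fluor.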

The target is the same in test [9]. The test can be described thus: qHTS for Constitutive Androstane Receptor (CAR) Agonist screened against the NCATS CANVASS Library (AID 1347373).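 Note: every well also contained 1.5 µM PK11195 alongside the test compound.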 In short, it runs like this: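 HepG2 cells stably carrying hCAR and a CYP2B6-2.2kb luciferase reporter, treated 24hr at 37C with compounds plus 1.5uM PK11195; activation by ONE-Glo luminescence, viability by CellTiter-Fluor.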

Test [10] in a line: qHTS for Hypoxia signaling pathway (HIF-1) agonists against the NCATS CANVASS Library (AID 1347375). Note: potency is the fitted concentration of half-maximal effect. Summed up: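 HRE-bla ME-180 cells (0.5% dialyzed FBS) were pre-incubated 5 hrs at 37C, then exposed to compounds in an 11-point series for 17 hrs. Read-out was CCF4-AM beta-lactamase FRET (460/530 nm emissions), with CellTiter-Glo viability in the same wells.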
Test [11] can be described thus: 10-beta competent E. coli microbial cell viability qHTS against the NCATS CANVASS Library (AID 1347376). Note: series mostly up to about 46 µM. Summed up: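 10-beta competent E. coli (0.2 OD) were exposed overnight at 37C to compounds in an 11-point series. Viability was read as ATP-dependent BacTiter-Glo luminescence after 20 min at room temperature.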
Test [12] in a line: DH5-alpha competent E. coli microbial cell viability qHTS against the NCATS CANVASS Library (AID 1347377). Particulars: outcome: dose series up to 46.1 µM unless noted. In short, it runs like this: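 DH5-alpha E. coli suspension was exposed to an 11-point compound series overnight at 37 °C. Viable cells quantified by ATP luminescence (BacTiter-Glo) after 20 min at room temperature.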

Test [13] is described as follows: Cytotoxicity qHTS for assessment of Hepg2 cells membrane integrity screened against the NCATS CANVASS Library (AID 1347387). In short, it runs like this:
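HepG2 cells (2000/well) attached overnight, then exposed 5 hr at 37C to compounds in an 11-point series (0.59 nM - 46 uM final). LDH release from damaged membranes read fluorometrically (CytoTox-ONE; 560/590 nm) after 10 min at room temperature.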

The nature of test [14]: qHTS for Activators of p53 Stress Response Pathway screened against the NCATS CANVASS Library (AID 1347388). Note: potency is the fitted concentration of half-maximal effect. Summed up: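 p53RE-bla HCT-116 cells (4000/well) were plated 5 h at 37C, exposed to compounds for 16 h at 37C over an 11-point concentration series, then loaded with CCF4 for 2 h at room temperature; 460/530 nm emission ratio read.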
Test [15] in a line: qHTS assay for small molecule disruptors of mitochondrial membrane potential screened against the NCATS CANVASS Library (AID 1347389). Note: nearly all actives have a fitted effect of over 60% in size. Note: potency is the fitted concentration of half-maximal effect. Summed up: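 HepG2 cells (2,000/well) plated overnight, then exposed to compounds in 11-point qHTS series for 1 h at 37C before 30 min Mito-MPS dye; depolarization read as fall in red aggregate (590 nm) to green monomer (535 nm) fluorescence.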

Test [16] in a line: qHTS for activators of dead-cell proteases activity screened against the NCATS CANVASS Library (AID 1347392).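 Note: luminescence from protease leaking out of membrane-damaged cells cleaving impermeant substrate; rising signal means more cytotoxicity.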 In short, it runs like this:
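HepG2 cells (2000/well) attached 18 h at 37C, then exposed 5 h to compounds (11-point qHTS). Dead-cell protease activity read as luminescence from cell-impermeant AAF-aminoluciferin substrate after 15 min at room temperature.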

Test [17] can be described thus: Vero-766 cells viability qHTS against the NCATS CANVASS Library: Counterscreen for Zika virus inhibition assay (AID 1347394). Note: nearly all actives have a fitted effect of over 60% in size. Note: potency is the fitted concentration of half-maximal effect. Summed up: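 CellTiter-Glo luminescence, lower signal indicating cytotoxicity. Vero 766 cells without Zika virus, 1000 cells/well, plated overnight, then treated 72 h at 37C across an 11-point series.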
Test [18] can be described thus: qHTS for inhibitors of Wild type Zika virus screened against the NCATS CANVASS Library (AID 1347396). Note: potency is the fitted concentration of half-maximal effect. In short, it runs like this:
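Luminescent CellTiter Glo read-out of virus-induced cytotoxicity, 72 h post-infection, in Vero 766 cells. Compounds were tested at 11 concentrations; uninfected, vehicle-treated wells defined 100% inhibition.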

A short description of test [19]: Viability qHTS for inhibitors of the SERCaMP assay screened against the NCATS CANVASS Library (AID 1347400). Note: nearly all actives have a fitted effect of over 70% in size. Note: potency is the fitted concentration of half-maximal effect. Summed up:
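SH-SY5Y-GLuc SERCaMP MJH297-derived cells, 1000/well, plated 4 h, then exposed to compounds in an 11-point qHTS series for 48 h at 37C. Viability read as CellTiter-Glo luminescence.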

A short description of test [20]: HEK-293 Cancer Cell Toxicity qHTS against the NCATS CANVASS Library (AID 1347355). For outcome: series mostly up to about 46 µM. Note: nearly all actives have a fitted effect of over 65% in size. Note: potency is the fitted concentration of half-maximal effect. Summed up:
as §2

Records with an inconclusive call do not appear. A number with no mark means an inactive call. Active and inactive are the calls of the source. Calls come from the whole dose curve; as a rule, active = well fitted curve in the direction sought with a large enough effect; inconclusive = small, poorly fitted or top-dose-only effect, or another doubt; inactive = no such curve, though single readings can be large; an effect the other way counts as inactive or inconclusive.

Chain of Nuclear receptor subfamily 1 group I member 3 (Homo sapiens) (Q14994 whole entry, looked up): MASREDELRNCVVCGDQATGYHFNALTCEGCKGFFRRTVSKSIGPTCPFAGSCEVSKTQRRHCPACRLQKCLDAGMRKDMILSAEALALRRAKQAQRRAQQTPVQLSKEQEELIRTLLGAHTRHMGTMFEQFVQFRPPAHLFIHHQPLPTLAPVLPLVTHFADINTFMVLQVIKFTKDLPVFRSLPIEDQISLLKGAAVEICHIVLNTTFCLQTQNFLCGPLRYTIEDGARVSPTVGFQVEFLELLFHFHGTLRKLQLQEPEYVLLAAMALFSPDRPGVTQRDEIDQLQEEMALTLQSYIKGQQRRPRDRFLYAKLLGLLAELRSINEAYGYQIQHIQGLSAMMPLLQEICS

In the case of `C[C@@H]1C[C@H]2C[C@]3(CCCCN3C)[C@@H]3C[C@H]2[C@H](C1)N(C)C3`, the Potency entry in [1], in test [2], in test [3], in [4], in test [5] and in test [6] was “inactive” throughout. The Potency result in test [7], in [8], in [10], in test [14], in test [15] and in test [16] was “inactive” throughout. The Potency entry in [17] and in test [18] was “inactive” in each case. Moreover, the compound was called inactive in [9], in test [11], in [12] and in test [13].

Take `CC1(C)CC[C@]2(C(=O)O)CC[C@]3(C)C(=CC[C@@H]4[C@@]5(C)C[C@@H](O)[C@H](O)C(C)(C)[C@@H]5CC[C@]43C)[C@@H]2C1`: the Potency in test [1] was 11.8 µM (active); in test [2] it was 14.9 µM (active). Besides, the Potency result in [7], in test [8], in test [15] and in test [19] was “inactive” in each case. Also, the outcome in test [9], in test [11] and in test [12] was inactive.

For the compound `CO[C@@H]1C[C@@H](C[C@H]2CC[C@H](C)[C@H]([C@@H](C)C(=O)O)O2)O[C@]2(O[C@](C)([C@H]3CC[C@@](C)([C@@H]4O[C@@H]([C@H]5O[C@](C)(O)[C@H](C)C[C@@H]5C)C[C@@H]4C)O3)C[C@H]2C)[C@@H]1C`, the Potency in [2] is 0.0168 µM (active); in test [3], 5.3 µM (active); in test [4], 9.41 µM (active); in [20], 0.296 µM (active); in test [6] it was 5.9 µM (active); in test [7] it was 14.8 µM (active). Also, the Potency in test [14] is 3.71 µM (active); in test [15], 18.6 µM (active); in test [17] it was 4.67 µM (active); in [18] it was 1.04 µM (active); in test [19], 10.7 µM (active). In addition, the compound was classed as inactive in [9], in test [11] and in test [13]. In addition, in test [16], the Potency result was “inactive”.

For `C/C=C/C=C/C1(O)C2C=C3C(=O)CC45C(=O)C(O)=C(C)C(=O)C4C1C1(C(=O)C(O)=C(C)C(=O)C351)C2C` (stereo not given), the Potency entry in test [2], in test [3], in [4], in [20], in test [5] and in test [6] was “inactive” in each case. In addition, the Potency result in [7], in test [8], in [10], in [14], in test [15] and in test [16] was “inactive” in each case. In addition, the Potency entry in test [17], in [18] and in test [19] was “inactive” each time. The call in [9], in test [11], in test [12] and in test [13] was inactive.

For `CNc1ccc(Cl)cc1C(=O)OC[C@]1(C)[C@H]2CC[C@]3(C)[C@@H](C[C@@H](OC)[C@H](C)[C@H]3C3=C(O)C(=O)OC3O)[C@]2(C)CC[C@H]1O` (stereo not given in full), the Potency entry in test [1], in [3], in test [4], in test [20], in test [5] and in test [6] was “inactive” throughout. In addition, the Potency entry in test [7], in [8], in [15], in [16], in test [17] and in [18] was “inactive” in each case. Further, in [19], the Potency result was “inactive”. Further, the outcome in [9], in [11], in test [12] and in [13] was inactive. Moreover, the Potency in [10] was 13.3 µM (active); in test [14] it was 20.9 µM (active).

Values taken from PubChem BioAssay (NCATS).
